Measurements reported in ChEMBL document CHEMBL1961873, “Compounds: GSK PKIS; Assays: Nanosyn kinase panel” (2012).

What was measured:
[1] = target: Serine/threonine-protein kinase PAK 6 (Homo sapiens) (UniProt Q9NQU5); details: at 1 µM;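 note: values are mean percent inhibition of PAK6 kinase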
[2] = test system: Tyrosine-protein kinase ABL1 (Homo sapiens), P00519 [E255K]; details: at 0.1 µM
[3] = test system: Tyrosine-protein kinase ABL1 (Homo sapiens), P00519 [E255K]; details: at 1 µM
[4] = test system: Tyrosine-protein kinase ABL1 (Homo sapiens), P00519 [H396P]; details: at 0.1 µM
[5] = test system: Tyrosine-protein kinase ABL1 (Homo sapiens), P00519 [H396P]; details: at 1 µM
[6] = test system: Tyrosine-protein kinase ABL1 (Homo sapiens), P00519 [M351T]; details: at 0.1 µM
[7] = test system: Tyrosine-protein kinase ABL1 (Homo sapiens), P00519 [M351T]; details: at 1 µM
[8] = test system: Tyrosine-protein kinase ABL1 (Homo sapiens), P00519 [Q252H]; details: at 0.1 µM
[9] = test system: Tyrosine-protein kinase ABL1 (Homo sapiens), P00519 [Q252H]; details: at 1 µM
[10] = test system: Tyrosine-protein kinase ABL1 (Homo sapiens), P00519 [T315I]; details: at 0.1 µM
[11] = test system: Tyrosine-protein kinase ABL1 (Homo sapiens), P00519 [T315I]; details: at 1 µM
[12] = test system: Tyrosine-protein kinase ABL1 (Homo sapiens), P00519 [Y253F]; details: at 0.1 µM
[13] = test system: Tyrosine-protein kinase ABL1 (Homo sapiens), P00519 [Y253F]; details: at 1 µM
[14] = target: Tyrosine-protein kinase ABL1 (Homo sapiens) (UniProt P00519); details: at 0.1 µM
[15] = target: Tyrosine-protein kinase ABL1 (Homo sapiens) (UniProt P00519); details: at 1 µM
[16] = target: ALK tyrosine kinase receptor (Homo sapiens) (UniProt Q9UM73); details: at 0.1 µM
Chain of ALK tyrosine kinase receptor (Homo sapiens) (Q9UM73 19-1620 limits assumed): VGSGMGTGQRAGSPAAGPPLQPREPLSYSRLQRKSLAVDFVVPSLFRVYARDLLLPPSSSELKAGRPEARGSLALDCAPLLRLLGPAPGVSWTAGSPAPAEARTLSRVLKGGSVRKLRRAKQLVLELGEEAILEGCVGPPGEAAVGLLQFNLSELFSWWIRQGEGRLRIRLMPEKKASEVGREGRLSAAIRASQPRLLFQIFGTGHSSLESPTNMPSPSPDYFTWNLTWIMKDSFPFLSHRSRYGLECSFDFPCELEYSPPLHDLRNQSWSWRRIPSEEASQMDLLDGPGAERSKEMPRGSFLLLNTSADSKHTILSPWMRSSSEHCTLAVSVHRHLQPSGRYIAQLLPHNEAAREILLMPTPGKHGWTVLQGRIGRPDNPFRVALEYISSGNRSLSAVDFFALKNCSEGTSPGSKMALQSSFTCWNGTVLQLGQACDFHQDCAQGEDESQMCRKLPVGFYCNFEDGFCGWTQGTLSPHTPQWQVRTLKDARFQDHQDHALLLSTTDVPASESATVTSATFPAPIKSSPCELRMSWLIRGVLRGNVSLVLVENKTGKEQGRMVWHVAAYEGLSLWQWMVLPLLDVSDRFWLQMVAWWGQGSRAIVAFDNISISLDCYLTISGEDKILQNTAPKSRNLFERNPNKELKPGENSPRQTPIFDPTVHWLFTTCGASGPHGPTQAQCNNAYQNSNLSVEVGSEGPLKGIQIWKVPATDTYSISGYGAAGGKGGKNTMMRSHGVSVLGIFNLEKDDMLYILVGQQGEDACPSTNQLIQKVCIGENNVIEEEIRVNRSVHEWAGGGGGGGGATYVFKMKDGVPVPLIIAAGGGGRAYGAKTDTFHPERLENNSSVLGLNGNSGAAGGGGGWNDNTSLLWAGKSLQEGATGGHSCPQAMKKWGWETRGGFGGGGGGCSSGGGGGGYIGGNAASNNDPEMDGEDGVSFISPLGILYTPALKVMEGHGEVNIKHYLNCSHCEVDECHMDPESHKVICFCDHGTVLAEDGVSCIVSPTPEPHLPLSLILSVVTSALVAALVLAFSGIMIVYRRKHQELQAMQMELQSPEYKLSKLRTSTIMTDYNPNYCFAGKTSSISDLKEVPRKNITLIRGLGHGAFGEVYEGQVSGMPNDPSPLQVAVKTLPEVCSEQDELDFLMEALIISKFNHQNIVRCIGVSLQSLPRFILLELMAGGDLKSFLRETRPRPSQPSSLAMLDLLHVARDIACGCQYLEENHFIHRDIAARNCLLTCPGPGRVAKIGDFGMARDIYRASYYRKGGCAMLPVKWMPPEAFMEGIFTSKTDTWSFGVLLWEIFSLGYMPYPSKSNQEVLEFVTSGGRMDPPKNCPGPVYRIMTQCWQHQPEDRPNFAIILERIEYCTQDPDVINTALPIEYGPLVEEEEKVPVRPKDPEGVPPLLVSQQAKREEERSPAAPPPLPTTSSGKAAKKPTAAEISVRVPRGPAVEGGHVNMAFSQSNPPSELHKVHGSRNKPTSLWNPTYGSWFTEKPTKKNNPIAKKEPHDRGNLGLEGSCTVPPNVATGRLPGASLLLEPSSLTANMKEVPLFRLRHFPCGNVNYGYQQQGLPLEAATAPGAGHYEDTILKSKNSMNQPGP

[17] = target: ALK tyrosine kinase receptor (Homo sapiens) (UniProt Q9UM73); details: at 1 µM
[18] = target: Tyrosine-protein kinase ABL2 (Homo sapiens) (UniProt P42684); details: at 0.1 µM
Chain of Tyrosine-protein kinase ABL2 (Homo sapiens) (P42684 whole entry): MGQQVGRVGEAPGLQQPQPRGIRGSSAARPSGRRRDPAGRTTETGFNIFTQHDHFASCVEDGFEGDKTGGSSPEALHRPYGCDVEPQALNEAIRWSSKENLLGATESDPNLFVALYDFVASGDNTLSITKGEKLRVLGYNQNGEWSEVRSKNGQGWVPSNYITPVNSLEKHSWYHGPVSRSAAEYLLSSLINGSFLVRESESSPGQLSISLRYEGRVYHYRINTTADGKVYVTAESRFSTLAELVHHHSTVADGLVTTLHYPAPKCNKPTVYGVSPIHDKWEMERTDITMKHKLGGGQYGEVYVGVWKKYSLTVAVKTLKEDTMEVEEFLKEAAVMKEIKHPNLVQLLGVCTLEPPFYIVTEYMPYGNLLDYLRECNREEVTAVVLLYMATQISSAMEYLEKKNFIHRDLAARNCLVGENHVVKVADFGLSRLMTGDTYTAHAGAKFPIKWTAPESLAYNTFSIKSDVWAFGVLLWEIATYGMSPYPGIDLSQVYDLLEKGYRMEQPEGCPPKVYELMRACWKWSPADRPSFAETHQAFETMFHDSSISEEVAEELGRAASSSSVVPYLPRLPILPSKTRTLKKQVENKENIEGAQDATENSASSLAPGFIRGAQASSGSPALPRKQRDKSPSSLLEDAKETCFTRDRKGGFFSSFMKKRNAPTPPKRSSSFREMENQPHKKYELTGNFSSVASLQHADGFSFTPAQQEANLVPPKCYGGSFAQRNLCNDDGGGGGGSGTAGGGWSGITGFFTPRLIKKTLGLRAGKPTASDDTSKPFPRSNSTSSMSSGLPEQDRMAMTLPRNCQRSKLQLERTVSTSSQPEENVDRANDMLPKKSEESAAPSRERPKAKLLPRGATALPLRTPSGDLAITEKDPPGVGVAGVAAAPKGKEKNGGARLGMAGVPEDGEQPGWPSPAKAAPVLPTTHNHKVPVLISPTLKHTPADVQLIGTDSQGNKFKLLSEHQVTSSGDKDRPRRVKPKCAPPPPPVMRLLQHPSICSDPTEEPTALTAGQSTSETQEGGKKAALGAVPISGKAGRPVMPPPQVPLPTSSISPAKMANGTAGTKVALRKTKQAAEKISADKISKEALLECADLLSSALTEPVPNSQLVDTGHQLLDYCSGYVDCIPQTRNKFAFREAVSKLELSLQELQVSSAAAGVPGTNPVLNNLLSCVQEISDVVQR

[19] = target: Tyrosine-protein kinase ABL2 (Homo sapiens) (UniProt P42684); details: at 1 µM
[20] = target: Tyrosine-protein kinase receptor UFO (Homo sapiens) (UniProt P30530); details: at 0.1 µM;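 note: values are mean percent inhibition of AXL from the GSK PKIS screen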
Chain of Tyrosine-protein kinase receptor UFO (Homo sapiens) (P30530 whole entry): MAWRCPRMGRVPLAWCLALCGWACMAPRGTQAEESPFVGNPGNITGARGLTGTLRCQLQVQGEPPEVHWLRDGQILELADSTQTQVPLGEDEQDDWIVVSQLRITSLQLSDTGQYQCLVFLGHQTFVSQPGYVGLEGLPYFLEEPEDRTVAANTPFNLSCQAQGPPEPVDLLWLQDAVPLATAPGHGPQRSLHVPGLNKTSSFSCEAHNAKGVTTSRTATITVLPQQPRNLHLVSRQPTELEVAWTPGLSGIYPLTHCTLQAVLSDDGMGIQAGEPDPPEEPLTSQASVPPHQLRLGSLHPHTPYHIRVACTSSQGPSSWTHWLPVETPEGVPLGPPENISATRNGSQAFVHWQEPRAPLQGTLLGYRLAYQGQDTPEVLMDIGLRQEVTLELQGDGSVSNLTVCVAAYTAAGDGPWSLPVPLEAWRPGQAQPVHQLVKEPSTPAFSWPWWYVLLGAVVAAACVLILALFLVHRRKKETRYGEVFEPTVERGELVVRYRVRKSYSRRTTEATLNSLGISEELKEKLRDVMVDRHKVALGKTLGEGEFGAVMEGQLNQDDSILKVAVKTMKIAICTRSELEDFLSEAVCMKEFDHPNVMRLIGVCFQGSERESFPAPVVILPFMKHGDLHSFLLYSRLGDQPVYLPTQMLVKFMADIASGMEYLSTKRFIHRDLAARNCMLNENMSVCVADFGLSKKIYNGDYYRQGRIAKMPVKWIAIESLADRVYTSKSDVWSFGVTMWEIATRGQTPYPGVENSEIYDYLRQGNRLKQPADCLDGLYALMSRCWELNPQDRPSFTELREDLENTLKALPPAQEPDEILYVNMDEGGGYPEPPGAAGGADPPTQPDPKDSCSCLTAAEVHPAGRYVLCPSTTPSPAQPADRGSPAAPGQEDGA

Chain of Serine/threonine-protein kinase PAK 6 (Homo sapiens) (Q9NQU5 whole entry, looked up): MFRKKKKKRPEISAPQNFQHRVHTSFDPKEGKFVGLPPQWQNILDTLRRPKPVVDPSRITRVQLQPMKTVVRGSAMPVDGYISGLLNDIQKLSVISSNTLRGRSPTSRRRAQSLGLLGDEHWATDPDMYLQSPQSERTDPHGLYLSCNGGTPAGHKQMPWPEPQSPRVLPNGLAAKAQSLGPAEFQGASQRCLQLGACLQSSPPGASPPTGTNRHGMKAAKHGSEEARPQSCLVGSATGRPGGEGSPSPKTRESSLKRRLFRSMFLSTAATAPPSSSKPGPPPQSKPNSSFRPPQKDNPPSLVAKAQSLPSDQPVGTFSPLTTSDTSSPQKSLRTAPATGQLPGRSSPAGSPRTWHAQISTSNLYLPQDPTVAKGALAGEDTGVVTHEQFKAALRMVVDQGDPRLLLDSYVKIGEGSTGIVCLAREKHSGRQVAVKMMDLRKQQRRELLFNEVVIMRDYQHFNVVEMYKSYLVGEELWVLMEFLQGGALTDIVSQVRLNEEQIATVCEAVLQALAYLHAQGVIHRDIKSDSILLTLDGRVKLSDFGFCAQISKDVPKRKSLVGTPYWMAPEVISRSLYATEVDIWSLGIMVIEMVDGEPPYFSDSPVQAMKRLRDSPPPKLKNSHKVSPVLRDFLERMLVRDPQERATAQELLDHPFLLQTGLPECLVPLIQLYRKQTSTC

Compound	inhibition [1] [%]	inhibition [2] [%]	inhibition [3] [%]	inhibition [4] [%]	inhibition [5] [%]	inhibition [6] [%]	inhibition [7] [%]	inhibition [8] [%]	inhibition [9] [%]	inhibition [10] [%]	inhibition [11] [%]	inhibition [12] [%]	inhibition [13] [%]	inhibition [14] [%]	inhibition [15] [%]	inhibition [16] [%]	inhibition [17] [%]	inhibition [18] [%]	inhibition [19] [%]	inhibition [20] [%]
COc1ccc(-c2cc3c(N)ncnc3o2)cc1	-9.7	0.23	5.63	-0.22	11	0.58	11.2	-0.72	9.12	0.76	2.97	-0.25	10.8	2.28	11.4	-1.19	1.1	0.1	5.3	2.44
NS(=O)(=O)c1ccc(Nc2ncc(-c3ccccc3)o2)cc1	8.68	4.6	17.8	8.3	39.3	3.46	40.1	4.58	28.1	3.72	17.9	5.61	26.6	5.37	37.9	1.53	6.29	4.93	42	-5.59
CNC(=O)c1cc(-c2ccc(F)cc2)cc(-c2ccc(S(=O)(=O)N3CCCC3)cc2)c1N	-8.22	2.54	2.4	3.29	3.32	0.22	0.79	1.67	1.16	2.5	2.16	3.15	4.16	3.12	5.19	1.91	2.88	2.17	3.71	-5.35
CCNC(=O)O[C@H]1CN[C@H](C#Cc2cc3ncnc(Nc4ccc(OCc5cccc(F)c5)c(Cl)c4)c3s2)C1	4.55	4.1	2.82	3.17	2.6	2.39	0.66	2.61	2.16	1.66	1.84	3.4	1.32	3.63	4.84	1.85	4.55	3.5	5.21	-3.44
N#Cc1c(NC(=O)CN2CCOCC2)sc2c1CCCC2	-4.27	3.47	4.25	2.48	5.61	1.25	4.91	1.82	4.61	2.58	5.24	5.91	7.6	6.98	7.71	3.56	8.62	5.84	5.84	-5.02
COC(=O)c1sc(-n2cnc3cc(OC)c(OC)cc32)cc1OCc1ccccc1C(F)(F)F	0.71	6.91	22.7	5.82	18.2	4.03	16.2	6.05	18.9	2.67	4.91	6.46	21.6	3.86	12.3	3.59	12.4	3.44	5.92	-8.88
Cc1cccc(Nc2ncc(-c3ccccc3)o2)c1	4.48	-0.07	8.14	5.02	19.4	2.38	21.6	2.49	13.4	2.39	5.99	3.68	19.5	4.34	14.2	3.9	4.76	3.13	18	-1.8
COc1cc(N2CCN(C(C)C)CC2)ccc1Nc1nc(Nc2ccc(F)cc2C(N)=O)c2cc[nH]c2n1	3.58	-0.24	1.64	1.72	2.38	1.19	2.15	1.11	2.74	-0.7	7.02	0.29	1.6	3.76	3.4	88.3	88.8	-0.12	2.78	3.89
CC(C)COC(=O)c1ccc2c(c1)/C(=C/Nc1ccc(S(N)(=O)=O)cc1)C(=O)N2	0.35	1.63	21.7	4.36	26.6	4.24	33.2	3.65	28.9	5.23	43.4	4.12	28.8	1.58	36.3	-0.71	4.93	3.59	20.4	1.97
CNC(=O)c1cncc(/C=C/c2ccccc2Cl)c1	3.32	-0.16	14.2	2.14	24.1	3.34	20	1.38	17.3	0.79	8.51	3.01	27	7.06	33.6	0.91	0.92	4.13	21.1	4.02
COc1ccc(-c2cc(-c3c[nH]nc3-c3ccccn3)ccn2)cc1	-3.15	9.84	40.9	20.2	64.2	15.3	63.3	10.8	41	3.29	5.41	12.3	48.3	14.1	59.8	3.73	5.23	3.35	35.6	-6.83
NC(=O)c1sc(-n2cnc3ccc(C(F)(F)F)cc32)cc1OCc1ccccc1Br	-7.15	3.08	2.1	3.37	3.08	1.6	3.37	3.06	3.55	1.98	3.2	3.65	2.05	2.31	4.26	1.39	3.73	1.79	2.59	-8.18
COc1cccc(-n2ncc3c(N/N=C/c4ccc(F)cc4)ncnc32)c1	5.5	44.1	79.3	51.2	84.5	51.7	85.4	63.6	88.8	12.8	38.8	58.5	86.1	21.1	75.8	2.82	3.76	9.51	57.9	-4.72
CN1CCC(n2cnc(-c3ccc(F)cc3)c2-c2ccnc(Nc3ccccc3)n2)CC1	-6.61	2.58	4.56	4.83	13.6	0.84	10.2	3.66	9.15	1.45	4.98	3.47	9.91	1.69	11	1.58	2.39	3.42	10.2	-2.82
COc1ccc(CNC(=O)c2ccc(-c3cc(-c4nnc(C)o4)ccc3C)cc2)cc1	11.5	2.05	0.78	2.7	4.47	2.42	5.1	1.38	4.42	0.75	6.32	3.15	5.25	4.76	6.46	0.25	-0.53	4.31	4.39	4.83
